USP8 block – inhibitors of human USP8 deubiquitinase; inhibition, % at 20 µM; purified USP8, Ub-rhodamine cleavage fluorescence, 30 min; Ubiquitin carboxyl-terminal hydrolase 8 (Homo sapiens), P40818; AID 1645853, 2021; 47,000 tested, 4.2% active
Target sequence (P40818 whole entry, looked up): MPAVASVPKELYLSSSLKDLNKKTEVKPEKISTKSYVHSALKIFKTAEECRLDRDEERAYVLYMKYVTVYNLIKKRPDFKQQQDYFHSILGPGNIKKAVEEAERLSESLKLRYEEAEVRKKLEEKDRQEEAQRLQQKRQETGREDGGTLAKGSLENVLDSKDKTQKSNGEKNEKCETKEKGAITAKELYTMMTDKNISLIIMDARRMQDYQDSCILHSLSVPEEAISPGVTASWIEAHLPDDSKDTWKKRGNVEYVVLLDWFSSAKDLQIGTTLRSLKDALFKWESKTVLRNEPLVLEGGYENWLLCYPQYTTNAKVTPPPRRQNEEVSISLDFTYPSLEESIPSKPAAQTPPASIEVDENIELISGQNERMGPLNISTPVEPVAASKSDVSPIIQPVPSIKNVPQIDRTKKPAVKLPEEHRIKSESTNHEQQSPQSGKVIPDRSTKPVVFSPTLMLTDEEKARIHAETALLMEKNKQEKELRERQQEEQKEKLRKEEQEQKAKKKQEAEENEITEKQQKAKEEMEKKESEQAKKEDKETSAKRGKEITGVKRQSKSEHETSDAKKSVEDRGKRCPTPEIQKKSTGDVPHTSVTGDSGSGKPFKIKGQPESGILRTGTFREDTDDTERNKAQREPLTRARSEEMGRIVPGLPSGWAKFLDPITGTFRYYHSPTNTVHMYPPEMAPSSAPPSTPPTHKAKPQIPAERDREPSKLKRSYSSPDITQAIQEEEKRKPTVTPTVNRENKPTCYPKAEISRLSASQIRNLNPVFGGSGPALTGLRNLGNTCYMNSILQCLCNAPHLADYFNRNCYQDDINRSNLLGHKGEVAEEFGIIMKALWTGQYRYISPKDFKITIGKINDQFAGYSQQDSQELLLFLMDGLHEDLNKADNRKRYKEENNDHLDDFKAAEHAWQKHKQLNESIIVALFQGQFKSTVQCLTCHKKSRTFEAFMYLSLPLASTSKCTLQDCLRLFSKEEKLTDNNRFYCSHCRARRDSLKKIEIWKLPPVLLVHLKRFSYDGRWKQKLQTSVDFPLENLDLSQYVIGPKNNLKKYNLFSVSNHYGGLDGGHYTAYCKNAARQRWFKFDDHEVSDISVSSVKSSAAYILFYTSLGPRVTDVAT
USP17 inh – inhibitors of human USP17 deubiquitinase | 47,000 tested, 6.5% active | purified USP17, Ub-rhodamine cleavage fluorescence, 3 h | inhibition, % at 50 µM | Ubiquitin carboxyl-terminal hydrolase 17-like protein 5 (Homo sapiens), A8MUK1
USP28 inh – inhibitors of human USP28 deubiquitinase. purified USP28, Ub-rhodamine cleavage fluorescence, 30 min. Ubiquitin carboxyl-terminal hydrolase 28 (Homo sapiens), Q96RU2. AID 1645857, 2021. inhibition, % at 25 µM. 47,000 tested, 3% active
USP30 inh – inhibitors of human USP30 deubiquitinase. purified USP30, Ub-rhodamine cleavage fluorescence. inhibition, % at 25 µM. Ubiquitin carboxyl-terminal hydrolase 30 (Homo sapiens), Q70CQ3. 47,000 tested, 5.3% active
Numbers stand for hits; – = inactive; · = no result shown. In the library only some 14% were active in any assay of this set; here they are far more common. No stated cut-off is given here; in the data, active means inhibition above about 30%; inactive means the rest.

SMILES	USP8 block	USP17 inh	USP28 inh	USP30 inh
Cn1c(-c2c(N)n(Cc3ccc(Cl)cc3)c3nc4ccccc4nc23)nc2ccccc21	57	–	–	–
CCCCn1cc(NC(=O)C2=CC(c3ccc(OC)cc3)=NS(=O)(=O)N2C)cn1	–	–	–	–
CC(OC(=O)c1ccc2c(c1)OCCO2)C(=O)NCC1CCCCC1 (stereo not given)	–	–	–	53.1
COc1ccc(OC)c(NC(=O)c2ccc(C)c(F)c2)c1	–	–	–	–
COC(=O)c1c(C)nn(C)c1-c1ccno1	–	–	–	31
COc1ccc(Nc2ccccc2NC(=O)c2cccc(N(C)C)c2)cc1	–	–	–	–
Cc1ccc(S(=O)(=O)N2CCC(c3c(C)[nH]c4ccccc34)CC2)cc1	–	–	–	–
CC(C)(C)c1cc(C(=O)N2CCOCC2c2ccn[nH]2)n[nH]1 (stereo not given)	–	–	–	–
Cc1cc(Oc2coc3cc(OCC(=O)N4CCCCC4)ccc3c2=O)cc(C)c1Cl	–	–	–	–
O=C1CC[C@H](O)c2cccc(O)c21	–	–	–	–
O=C(CC(=O)c1c(F)cccc1F)c1ccccc1O	–	–	–	30.1
COc1cccc2c1OC(C)(C)[C@H]1CC3(CCN(C(=O)COc4cccnc4)CC3)CO[C@H]21	67	–	–	–
O=C1CCS(=O)(=O)N1c1ccc(S(=O)(=O)Nc2cccc(Cl)c2)cc1	–	–	–	–
CC(=O)c1ccc(NC(=O)Nc2nnc3ccccn23)cc1	–	–	·	·
O=C(NCc1ccc2c(c1)OCO2)c1nc(-n2cnnc2)ccc1Br	–	35	–	39
Cc1nc(N2CCCC2)ncc1C(=O)Nc1ccc(F)c(F)c1	–	–	–	53
CC(=O)Nc1cccc(NC(=O)c2sc3nc(-c4ccccc4)cn3c2C)c1	–	47	·	·
O=C(O)CCCn1cc(NC(=O)c2ccc3c(c2)OCO3)cn1	–	–	–	–
CCOC(=O)C1CCCN(C(=O)COc2cc3oc(C)c(Oc4ccccc4)c(=O)c3cc2CC)C1 (stereo not given)	–	–	–	–
CCOC(=O)N1CCC(NC(=O)Cn2ccc3ccccc32)CC1	–	–	–	–
O=C(c1cc2ccccc2o1)N1CC=C(c2ccccc2)CC1	–	36	34	50
CN(C)c1nc2c(c(=O)[nH]c(=O)n2C)n1CC(=O)c1ccccc1	–	–	·	·
O=c1cc(CN2CCc3ccccc3C2)nc2nc(NCc3ccccc3)[nH]n12	–	–	–	–
COCc1cc(=O)n2c(n1)N(Cc1cccc(OC)c1)CC2	–	–	–	–
O=C(c1cccc(S(=O)(=O)Nc2cc(Cl)ccc2Cl)c1)N1CCCCCC1	–	–	–	–
SMILES	USP8 block	USP17 inh	USP28 inh	USP30 inh
CCC(C)c1ccc(N(C(=O)c2ccco2)C(C(=O)NC2CCCC2)c2ccc(N3CCOCC3)cc2)cc1 (stereo not given)	–	–	–	48
Cc1ccccc1NC(=O)N1CCN(Cc2ccc3nccnc3c2)CC1	–	–	–	–
Cc1cccc(N2CC[C@@H]3CO[C@@H](CNC(=O)c4ccco4)[C@@H]3C2)n1	–	–	–	–
Cc1ccc(C)c(CN2C(=O)COc3ccc(C(=O)c4ccccc4C(=O)O)cc32)c1	–	–	–	36
O=C(COc1ccc(F)cc1)Nc1cnc(-c2cccc(Cl)c2)nc1	–	–	–	–
O=C(CCc1nnc2n(Cc3ccc(Cl)cc3)c(=O)c3ccccc3n12)N1CCN(C(=O)c2ccco2)CC1	–	–	–	–
CC(C)CCCCCCCCCCC(=O)N(C)[C@H](CO)C(=O)N[C@H](C)C(=O)NCC(=O)N(C)C1C(=O)N[C@@H](C)C(=O)NC(C(=O)O)Cc2ccc(O)c(c2)-c2cc1ccc2O (stereo not given in full)	–	–	56.0	33.2
Cc1cc(C)cc(NC(=O)c2c(C)oc3nc[nH]c(=O)c23)c1	–	33	–	–
COc1ccc([N+](=O)[O-])cc1NC(=O)C(C)OC(=O)CSc1ccc2ccccc2c1 (stereo not given)	–	–	–	–
Cc1nnc(-c2c(S(=O)(=O)NC3CCCCCC3)c(C)n(C)c2C)o1	–	–	–	–
O=C(Nc1ccc(Cl)cn1)c1nn(C2CCS(=O)(=O)C2)c2c1CCCC2 (stereo not given)	–	38.2	–	–
CCOC(=O)c1ccc(N(C(=O)Cn2nnc3ccccc32)C(C(=O)NC(C)(C)C)c2cc(OC)c(OC)c(OC)c2)cc1 (stereo not given)	–	30	–	–
O=C(COc1ccc(C(=O)Nc2ccc(F)cc2)cc1)Nc1ccc(Cl)cc1	–	·	–	–
Cc1ccc(C)c(C(=O)CSc2nnc(C)n2Cc2ccccc2)c1	–	–	–	–
COc1c(O)c2c(c3cc(C(=O)O)[nH]c13)CCN2C(N)=O	–	37	–	–
COC(=O)c1c(C(=O)OC)c(-c2ccccc2)n(C)c1-c1ccccc1	–	–	–	–
O=C1CC(c2ccc(O)cc2)c2c(nc(-c3ccccc3)[nH]c2=O)N1 (stereo not given)	–	35	·	·
O=C(c1cc(-c2cccnc2)n[nH]1)N1CCC2(CC1)OCCO2	–	–	–	–
Cc1nc2c(-c3ccncc3)nsc2c(=O)n1CC(=O)Nc1ccccc1F	–	46	–	–
Cc1nc(C2(NC(=O)Nc3nc(C)c(C)s3)CCCC2)no1	–	–	–	–
CCCCn1c(SCC(=O)NCCc2ccc(S(N)(=O)=O)cc2)nc2cc(S(N)(=O)=O)ccc21	–	–	–	–
Cc1ccccc1C(=O)N1CCC2(CC1)NC(=O)c1ccccc1N2C	–	–	–	–
CC1Cc2ccccc2N1Cc1cc[nH]c(=O)c1 (stereo not given)	45.2	–	–	–
O=c1[nH]c(C2CCN(S(=O)(=O)c3ccc(S(=O)(=O)NC4CCCCC4)cc3)CC2)nc2c1nnn2Cc1c(Cl)cccc1Cl	40	–	49	50
CCOc1ccccc1-c1noc(CCn2c(=O)[nH]c3ccccc3c2=O)n1	–	–	–	35
SMILES	USP8 block	USP17 inh	USP28 inh	USP30 inh
O=C(NCc1cccc(Cl)c1)c1ccc(-c2nnc(-c3ccccc3)o2)cc1	93.3	50.3	–	–
Clc1ccccc1Sc1nc2ccccc2n2cnnc12	–	–	·	·
O=C1CC(c2cccc(Cl)c2Cl)c2c(nc(-c3ccccc3)[nH]c2=O)N1 (stereo not given)	–	–	–	–
COc1ccc(CNC(=O)c2ncoc2-c2cccc(C)c2)cc1OC	–	–	–	–
COc1ccc(-c2nc3ncccc3o2)cc1NC(=O)COc1ccccc1C	–	–	–	–
COc1ccccc1C(=O)Nc1ccccc1-c1nc(-c2ccccn2)no1	–	32	·	·
COc1ccc(-c2c3c([nH]c(=O)c2C#N)-c2ccccc2CC3)cc1	–	–	–	–
CC1=C(C(=O)NCc2ccccc2)C(c2cccc(F)c2)n2ncnc2N1 (stereo not given)	–	–	–	33
CC1(C)CS(=O)(=O)N(c2cccc(C(=O)NCCc3ccccc3F)c2)C1=O	–	–	–	–

Screens deposited in PubChem BioAssay by Buhrlage Lab, Dana-Farber Cancer Institute and Novartis Institutes for BioMedical Research (Cambridge, Mass).
